# Results filed as inconclusive are left out. Activity calls are given as the source filed them. Calls come from the whole dose curve; as a rule, active = well fitted inhibition curve with a large enough effect; inconclusive = small, poorly fitted or top-dose-only effect; inactive = flat fitted curve, though single readings scatter.
# Target: Calcium and integrin-binding protein 1 (Homo sapiens) (UniProt Q99828)
# Test: Primary qHTS for Identification of Calcium Integrin Binding Protein 1 (CIB1) Competitor (AID 1508620); note: top concentration of the series differs between compounds
# Details: CIB1-GST / FITC-alphaIIb peptide fluorescence polarization; series mostly up to 114 µM; activity change, negative = inhibition: at the top concentration
# How it was run: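 Fluorescence polarization competition: GST-tagged CIB1 (1 uM final) preincubated with compound 15 min at room temperature, then FITC-labelled alphaIIb peptide (100 nM final) added. After 15 min at room temperature, polarization read at Ex 480/Em 540.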
# % is set by controls: 0 for no effect and ±100 for the full control effect.
# Calcium and integrin-binding protein 1 (Homo sapiens), sequence (Q99828 whole entry, looked up): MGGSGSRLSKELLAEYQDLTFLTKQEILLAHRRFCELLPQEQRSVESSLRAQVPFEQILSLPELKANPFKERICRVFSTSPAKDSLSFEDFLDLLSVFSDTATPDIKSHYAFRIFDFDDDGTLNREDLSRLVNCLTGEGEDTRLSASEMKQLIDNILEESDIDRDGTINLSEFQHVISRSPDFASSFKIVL
SMILES,"activity change, negative = inhibition",Potency
COc1cccc(NCc2ccc(O)c3ncccc23)n1,11.3% (inactive),
N#CN1CCC(NS(=O)(=O)c2ccc(C(F)(F)F)cc2)C1 (stereo not given),-2.58% (inactive),
COc1ccc(C2Nc3ccccc3C(=O)N2CCCN(C)C)cc1COc1ccc(NC(C)=O)cc1 (stereo not given),-0.487% (inactive),
Fc1cc(Nc2nc(-c3ccncc3)nc3ccccc23)ccc1C(F)(F)F,2.78% (inactive),
c1csc(CNc2ncnc3ccc(-c4ccc5c(c4)OCO5)cc23)n1,1.57% (inactive),
Fc1ccc(-c2ccc(Nc3nc(-c4ccncc4)nc4ccccc34)cc2F)c(Cl)c1,4.46% (inactive),
O=C(c1ccco1)N1CCN(c2nc(-c3ccc(Br)cc3)cs2)CC1,-0.0658% (inactive),
Cc1cnc(-c2ccccc2C2CC2)nc1NCc1ccc(-c2cccnc2)cc1,1.28% (inactive),
Cc1cc(NS(=O)(=O)c2ccc(NC(=O)Cc3ccccc3)cc2)no1,-8.06% (inactive),
Cc1cccc(-n2cnc3cc(C(=O)N4CCCCCC4)ccc32)c1,2.32% (inactive),
Cc1ccc(NS(=O)(=O)c2cc3c(cc2C)OCC(=O)N3)cc1C,3.46% (inactive),
Cn1nnnc1Sc1ncnc2scc(-c3ccc(C#N)cc3)c12,-2.04% (inactive),
Fc1ccc(-c2noc(CCCCSc3nnc(-c4cccc5ccccc45)o3)n2)cc1,,inactive
Cc1cc(C=CC#N)cc(C)c1Nc1nc(Nc2ccc3c(c2)CCC3)c2[nH]cnc2n1,-11.3% (inactive),
NC(=O)c1cccc(-c2noc(-c3ccccc3F)n2)c1,-0.173% (inactive),
Cc1cc2c(s1)c1cnn(Cc3ccc(F)cc3F)c(=O)c1n2C,2.47% (inactive),
Cn1nnnc1Sc1ncnc2scc(Br)c12,-1.87% (inactive),
CC(=O)N1CCN(c2ccc(N)cc2)CC1,-5.73% (inactive),
N#Cc1ccc(CSc2nc3ncc(Br)cc3[nH]2)cc1,34.4% (inactive),
NC(=O)C1CCN(c2nc(-c3ccc(OC(F)(F)F)cc3)cs2)CC1,2.75% (inactive),

SMILES,"activity change, negative = inhibition",Potency
O=C(NCCc1nc2ccccc2n1CCOc1cccc([N+](=O)[O-])c1)C1CCCCC1,2.05% (inactive),
Oc1cc(-c2ccc(N3CCCCC3)nc2)cc2cccnc12,-3.03% (inactive),
Fc1cccc(CNc2ncnc3ccc(-c4ccc5c(c4)OCO5)cc23)c1,4.84% (inactive),
COc1cccc(Cn2ncc3c4sc(SC)cc4n(C)c3c2=O)c1,-1.28% (inactive),
CC(C)(C)OC(=O)Nc1ncnc2c1C(c1ccccc1)c1c(ccc3ccccc13)O2 (stereo not given),4.97% (inactive),
Cc1ccccc1S(=O)(=O)N1CCN(S(=O)(=O)c2ccc3c(c2)OCCO3)CC1,-3.54% (inactive),
O=S(=O)(c1ccc2c(c1)OCO2)N1CCN(S(=O)(=O)c2c(F)cccc2F)CC1,1.85% (inactive),
Cc1cc(C=CC#N)cc(C)c1Nc1nc(Nc2ccc3c(c2)OCO3)c2[nH]cnc2n1,-15.5% (inactive),
O=C(Nc1cc(C(F)(F)F)ccc1Cl)[C@H](O)CCc1ccccc1,1.48% (inactive),
O=C(O)c1ccc(S(=O)(=O)N[C@H](Cc2ccccc2)C(=O)O)cc1,-2.66% (inactive),
Cc1cc(-c2nnc3n2CCCCC3)c(C)n1-c1ccccn1,-4.95% (inactive),
Cc1cc(C)nc(NC(=S)N2CCN(c3ccc(C(F)(F)F)cc3[N+](=O)[O-])CC2)c1,-13% (inactive),
COc1cc(Nc2nc(-c3ccncc3)nc3ccccc23)ccc1F,,inactive
COc1ccc(C2c3c(N)nc(Cc4ccccc4)nc3Oc3ccc4ccccc4c32)cc1OC (stereo not given),5.34% (inactive),
COc1ccccc1-c1nc(NCc2ccc(-c3cccnc3)cc2)c2ccccc2n1,4.15% (inactive),
CC(=O)C1CCN(c2ncc(-c3cccc(N(C)C)c3)s2)CC1,-3.96% (inactive),
CN(Cc1cccs1)c1ncnc2ccc(-c3ccc4cnn(C)c4c3)cc12,4.68% (inactive),
Cc1ccc(NC(=O)CN2C(=O)N/C(=C\c3cccn3-c3ccc([S+](N)(=O)[O-])cc3)C2=O)cc1,-5.38% (inactive),
COc1cccc(-c2nnc3n2N=C(c2ccccc2OC)CS3)c1,-1.11% (inactive),
COc1ccc([S+](=O)([O-])N2CCCN([S+](=O)([O-])c3ccc(OC)c(N)c3)CC2)cc1N,-0.27% (inactive),

# Source: PubChem BioAssay (NCATS)
